HT1080-NT tox: kills 2HG-producing HT-1080-NT fibrosarcoma cells. HT-1080-NT fibrosarcoma viability, CellTiter-Glo ATP luminescence, 48 h. Potency, µM (top dose mostly 46.1 µM), for the others: top-dose activity, negative = less viability, hits mostly cytotoxic. actives 1.6% (n = 360,000). AID 686970;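 further: NT is the 2HG producing partner of a matched IDH1 knockdown line; potency means the concentration at half of the fitted maximal effect; 0% = DMSO-treated cells and -100% = media-only wells without cells; nearly all actives have a fitted effect of over 55% in size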
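Toxicity toward the 2HG-producing NT line was scored as %Activity, normalised to DMSO and no-cell wells, from CellTiter-Glo luminescence after 48 hours' treatment.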
IL-1B inflam inh: blocks inflammasome-driven IL-1 beta release | actives 4.7% (n = 360,000) | THP-1 LPS/ATP IL-1B secretion, AlphaLISA, 16 h; active compounds read low | AID 743279 | activity change, % at 57.5 µM; in the data active means activity change below about -50%; inconclusive means mostly about -30% to -49%
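Secreted IL-1B measured by AlphaLISA bead assay after 16 h compound exposure of THP-1 cells; compounds (final up to 57.5 uM) added 1 h before LPS (250 ng/mL) and ATP (1.25 mM) stimulation; lower signal means less secretion.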
HT1080 IDH1KD tx: toxicity to HT-1080 IDH1 knockdown cells (counter line). HT-1080 IDH1 knockdown viability, ATP luminescence, 48 h. Potency, µM (series often up to 46.1 µM), inactives show at the highest dose activity, negative = toxicity, most hits filed as cytotoxic. actives 2% (n = 360,000). AID 686971;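 further: potency means the concentration at half of the fitted maximal effect; 0% = DMSO wells and -100% = cell-free medium wells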
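After a 2 h attachment period, IDH1KD HT-1080 cells took pin-transferred compound for 48 h at 37 °C; ATP-based luminescence after 10 min room-temperature reagent incubation reported viability.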
TDP1 cell noCPT: qHTS for Inhibitors of human tyrosyl-DNA phosphodiesterase 1 (TDP1): qHTS in cells in absence of CPT. Potency, µM (highest dose often 46.2 µM), without a hit: at the highest dose activity change, negative = growth inhibition, most hits filed as inhibitors. DT40 Tdp1-/- hTDP1 cells, no CPT, ATP luminescence, 48 h. actives 15% (n = 420,000); further: potency means the concentration at half of the fitted maximal effect; nearly all actives have a fitted effect of over 55% in size
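Growth kinetics read by CellTiter-Glo luminescence after ≥48 hr at 37 °C. Cells: DT40 Tdp1-/- stably carrying human TDP1, 400 per well, compound exposure in the absence of CPT (DMSO vehicle).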
12-LOX inh: blocks human arachidonate 12S-lipoxygenase; P18054; purified 12hLO, xylenol orange hydroperoxide absorbance; Potency, µM (titrated, usually from 108 µM), without a hit: at the top dose activity change, negative = inhibition, most hits filed as inhibitors; actives 1.1% (n = 580,000); AID 1671190; further: potency means the concentration at half of the fitted maximal effect
Target sequence (P18054 whole entry, looked up): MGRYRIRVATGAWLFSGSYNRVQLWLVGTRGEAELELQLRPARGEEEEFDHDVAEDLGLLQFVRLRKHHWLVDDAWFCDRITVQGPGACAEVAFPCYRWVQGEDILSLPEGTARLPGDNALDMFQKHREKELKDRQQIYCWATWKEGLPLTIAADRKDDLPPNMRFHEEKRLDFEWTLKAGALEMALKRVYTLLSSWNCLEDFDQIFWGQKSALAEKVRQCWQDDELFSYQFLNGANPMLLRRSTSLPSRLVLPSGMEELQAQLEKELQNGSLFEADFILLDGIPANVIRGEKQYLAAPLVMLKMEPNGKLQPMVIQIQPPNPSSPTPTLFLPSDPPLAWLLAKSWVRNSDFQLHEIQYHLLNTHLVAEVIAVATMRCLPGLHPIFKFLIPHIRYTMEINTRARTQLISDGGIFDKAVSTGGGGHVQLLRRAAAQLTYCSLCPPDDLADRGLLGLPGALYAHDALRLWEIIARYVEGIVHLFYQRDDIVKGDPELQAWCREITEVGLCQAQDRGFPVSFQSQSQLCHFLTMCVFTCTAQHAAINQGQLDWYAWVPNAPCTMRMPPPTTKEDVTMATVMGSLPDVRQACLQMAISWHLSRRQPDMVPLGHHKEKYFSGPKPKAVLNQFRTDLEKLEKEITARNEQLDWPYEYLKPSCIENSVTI
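Purified human 12hLO (150 nM final) in 25 mM Hepes, 0.01% Triton X-100, pH 7.0 was preincubated 15 min at room temperature with compound. Then 40 uM arachidonic acid was added, 30 min. Hydroperoxide was read by Fe-XO absorbance ratio 573/405 nm.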
TDP1 cell CPT: growth inhibition of DT40 Tdp1-/-;hTDP1 cells with camptothecin (screen for TDP1 inhibitors). chicken DT40 Tdp1-/-;hTDP1 cells + 20 nM CPT, ATP luminescence, 48 h. Potency, µM (highest dose often 46.2 µM), for inactives: top-dose activity change, negative = growth inhibition, actives largely listed as inhibitors. actives 12% (n = 420,000); further: potency means the concentration at half of the fitted maximal effect; nearly all actives have a fitted effect of over 55% in size
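Chicken DT40 Tdp1-/- cells complemented with human TDP1, 400 cells/well, exposed to compounds plus 20 nM camptothecin for at least 48 h at 37 C; viability read as ATP content by CellTiter-Glo luminescence.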
Numbers without * were called inactive; ? = inconclusive; / = not tested or not shown; ! = not active in a repeat; [ ] = remark or other dose. The full list was thinned out, with hits kept by preference. Unless noted, the call rests on the fitted dose curve; in most records, active means well fitted curve in the direction sought with a large enough effect; inconclusive means small, poorly fitted or top-dose-only effect, or another doubt; inactive means no such curve, though single readings can be large; an effect the other way counts as inactive or inconclusive. Unless noted, on the % scale 0 is the no-effect control and ±100 the full control effect.

SMILES	HT1080-NT tox	IL-1B inflam inh	HT1080 IDH1KD tx	TDP1 cell noCPT	12-LOX inh	TDP1 cell CPT
COCCC1CCCCN1C(=O)c1cc(COc2ccc(-n3cncn3)cc2)on1 (stereo not drawn)	-3%	-15	?	2.1µM*	5%	5.2µM*
Cc1ccc(C2Cn3nnc(-c4nc(-c5ccccc5C)no4)c3CO2)c(C)c1 (stereo not drawn)	/	/	/	/	28%	/
CC(=O)CCc1ccc(OCC(O)CNC2CCCc3ccccc32)cc1 (stereo not drawn)	1%	-11	1%	?	-11%	?
Cc1cc(C)c(C(O)c2ncc(-c3cccc4ccccc34)[nH]2)c(C)c1 (stereo not drawn)	?	0	?	?	-21%	?
CCn1c(NC(=O)c2cccc(Cn3cc(Cl)cn3)c2)nc2ccccc21	-23%	36	-18%	15µM*	45%	15µM*
CCOC(=O)C1=C(c2ccccc2)OC(N)=C(C#N)C1c1ccncc1 (stereo not drawn)	-6%	-15	-3%	?	?	23µM*
CNC(=O)N1CCC(C2CCN(S(=O)(=O)c3cnc[nH]3)C2)CC1 (stereo not drawn)	/	/	/	/	35%	/
O=C(O)c1cn(-c2ccccc2)nc1-c1ccc(F)cc1	10%	15	20%	6%	0%	1%
CCOC(=O)c1[nH]c(C)c(C(=O)N2CCc3c([nH]c4ccccc34)C2c2ccccn2)c1C (stereo not drawn)	-11%	-52*	-23%	?	-10%	16µM*
CCOC(=O)[C@]12CCCC=C1N(Cc1ccc(Cl)cc1Cl)C(=O)[C@H](CC(=O)NCc1cccs1)C2	?	-29	?	?	-10%	?
COc1cc(OCc2ccccc2)ccc1CN1CC[C@@]2(O)CCNC[C@H]2C1	/	/	/	/	40%	/
COc1ccc(NC(=O)C2CCC(CNS(=O)(=O)c3cccc4nsnc34)CC2)cc1OC (stereo not drawn)	/	/	/	16µM*	-4%	?
Cc1sc2ncnc(N3CCC(C(=O)Nc4cc(S(C)(=O)=O)ccc4Cl)CC3)c2c1C	-14%	?	-11%	18µM*	2%	13µM*
CCn1c(NC(=O)/C=C/c2ccc(F)cc2)nc2ccccc21	-29%	48	-26%	23µM*	5%	?
O=C(Nc1nc(-c2cccnc2)cs1)C1CC(=O)N(c2ccccc2Cl)C1 (stereo not drawn)	/	/	/	/	-16%	/
COc1ccc(/C=N/NC(=O)c2nc(-c3ccccc3)n(-c3ccccc3)n2)c(O)c1	?	57	?	16µM*	7%	?
O=C(COc1ccc(Cl)cc1Cl)NCC1(N2CCOCC2)CCCCC1	-10%	-65*	-5%	21µM*	-7%	18µM*
COc1ccccc1NC(=O)Nc1ccc(NC(=O)c2ccccc2O)cc1	-10%	?	-15%	29µM*	32%	-27%
COC(=O)c1c(NC(C)=O)c2cc(NC(C)CC(C)(C)O)cnc2n1CCC(C)C (stereo not drawn)	/	/	/	/	42%	/
O=C(COC(=O)c1ccccc1Sc1ccc(C(F)(F)F)cc1[N+](=O)[O-])NC1CCCc2ccccc21 (stereo not drawn)	/	/	/	/	10%	/
N#Cc1ccc(C(=O)NCCc2ccco2)cc1	/	/	/	/	17%	/
CCCCNc1nc(=S)n(-c2ccccc2)c(C)c1C(C)=O	?	-91*	16µM*	23µM*	?	16µM*
Cc1oc(-c2cccs2)nc1CC(=O)Nc1cc(F)ccc1F	/	/	/	/	-12%	/
CCOc1ccccc1NC(=O)CSc1nc2ccccc2nc1N1CCOCC1	0%	12	-1%	21µM*	-3%	23µM*
COc1ccc(CNC(=O)CSc2nc3ccccc3nc2N2CCCC2)cc1	/	/	/	/	38%	/
SMILES	HT1080-NT tox	IL-1B inflam inh	HT1080 IDH1KD tx	TDP1 cell noCPT	12-LOX inh	TDP1 cell CPT
CCN(CC)C(=O)Cn1cc(SCC(=O)Nc2ccc(C)cc2)c2ccccc21	/	/	/	26µM*	-25%	?
CCOC(=O)C(NC(=O)/C=C/c1ccc(C)cc1Br)C(=O)OCC	/	/	/	/	2%	/
COC(=O)c1[nH]c2ccccc2c1NC(=O)CN1CCN(C/C=C/c2ccccc2)CC1	?	-76*	?	?	-26%	26µM*
O=C(NCC1CCCN1S(=O)(=O)c1cccs1)C(=O)Nc1ccc(F)cc1 (stereo not drawn)	13%	-17	12%	?	-10%	-50%
O=C1NCc2ccccc2CC12CCCN2Cc1cc(F)ccc1F (stereo not drawn)	/	/	/	/	14%[6.33 µM]	/
CC(C)C1=NOC2(CCN(Cc3ccc(C#N)cc3)C2)C1 (stereo not drawn)	/	/	/	/	13%[12.5 µM]	/
